The target of assay [1] is Lysosomal acid glucosylceramidase (Homo sapiens) (UniProt P04062). Put plainly: Glucocerebrosidase-p2 (AID 348; in the data active means potency below about 10 µM; further: potency means the concentration at half of the fitted maximal effect). The following applies: purified GBA, blue fluorogenic substrate, 40 min. An outline of the steps: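 Compounds titrated from 0.6 nM upwards against 0.2 nM enzyme in pH 5.9 citric acid/KH2PO4, taurocholate, tween-20; blue fluorogenic substrate 80 uM, 40 min room temperature, stopped and read Ex 365/Em 440 for AC50.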

Assay [2] is described as follows: AP1 Signaling Pathway (AID 357). Further: on the % scale 0 is the no-effect control and ±100 the full control effect. The following applies: ME-180 AP-1-bla reporter, EGF-induced, beta-lactamase ratio, 5 h; at 7.69 µM (top of the series) unless noted. In short, it runs like this: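 ME-180 cells with beta-lactamase reporter under AP-1 response element, stimulated with EC50 EGF; compounds tested in titration series, 5 h at 37 °C. CCF4 substrate added 2.5 h at room temperature; 460/530 nm emission ratio gave %activity and AC50.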

The target of assay [3] is Cytochrome P450 1A2 (Homo sapiens) (UniProt P05177). In words: p450-cyp1a2 (AID 410; calls by dose curve; further: potency means the concentration at half of the fitted maximal effect;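 on activity change, negative = inhibition: -100% = full effect of reference inhibitor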). The following applies: recombinant CYP1A2, luciferin-ME demethylation, luminescence; series mostly up to 57 µM. In short, it runs like this: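 20nM CYP1A2 with 100uM Luciferin-ME (at Km) in 100mM KPO4; compound preincubated 10 min, NADPH regeneration added, 60 min at room temperature. Luciferin quantified by luminescence after detection reagent; normalized to 57 uM furafylline.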

The nature of assay [4]: NFAT Signaling Pathway (AID 444).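 Further: carbachol stimulus at about its EC50 of 1 µM final; on the % scale 0 is the no-effect control and ±100 the full control effect.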 The following applies: Jurkat NFAT-bla M1, carbachol, beta-lactamase ratio, 5 h; at 7.69 µM (top of the series) unless noted. An outline of the steps:
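Jurkat cells carrying an NFAT-driven β-lactamase reporter and co-transfected muscarinic M1 receptor were treated with compound plus carbachol (1 uM final, an EC50 level) for 5 h at 37 °C. CCF4 loading followed for 1 h at RT; 460/530 nm ratio gave %activity.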

Assay [5] is described as follows: Stat Signaling Pathway (AID 446).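 Further: ME-180 cervical cancer cells given 40 pM IL-6 alongside compound; SIE-controlled beta-lactamase reporter measured as 460/530 nm FRET emission ratio; on the % scale 0 is the no-effect control and ±100 the full control effect.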 The following applies: ME-180 SIE beta-lactamase reporter, IL-6 stimulated, 5 h; at 7.69 µM (top of the series) unless noted. An outline of the steps:
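ME-180 cells carrying a SIE-driven beta-lactamase reporter are stimulated with 40 pM IL-6 for 5 h at 37C in the presence of compound. The 460/530 nm FRET substrate ratio is read after 2.5 h at RT. Data are normalised to 300 pM IL-6 and to 125 nM JAK inhibitor controls.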

Assay [6] addresses Glucocorticoid receptor (Homo sapiens) (UniProt P04150). In words: GR-EFC Redistribution (AID 451; calls by dose curve; further: potency means the concentration at half of the fitted maximal effect). The note with it: CHO-K1 GR-EFC translocation, beta-gal luminescence, 2 h. An outline of the steps:
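CHO-K1 cells stably expressing nuclear-localized β-gal enzyme acceptor and GR fused C-terminally to the enzyme donor fragment; ligand-driven nuclear translocation restores β-gal by complementation. Compounds titrated up to 46 uM final, 2 h at 37 °C; luminescence read.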

The target in assay [7] is Mitogen-activated protein kinase 10 (Mus musculus) (UniProt Q61831). In words: JNK3 AlphaScreen Assay (AID 530).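 Further: kinase came from lysate of stimulated human HepG2 cells; signal reports phosphorylation of biotinylated GST-cJun 1-79 at Ser73 with 10 µM ATP; on the % scale 0 is the no-effect control and ±100 the full control effect.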 The following applies: JNK3 lysate, c-Jun phosphorylation; series mostly up to 57.1 µM. An outline of the steps: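 Inhibitors reduce antibody binding to phosphorylated biotin-cJun, lowering AlphaScreen luminescence. Lysates from HepG2 cells pre-activated by IL-1beta plus TNF-alpha supplied JNK3; compounds were titrated.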
On the technique in general: Alpha assays give light when donor and acceptor beads are brought close together.

In assay [8] the target is Cytochrome P450 2D6 (Homo sapiens) (UniProt P10635). In words: qHTS Assay for Inhibitors and Substrates of Cytochrome P450 2D6 (AID 891; active means well fitted curve in the direction sought with a large enough effect; an effect the other way counts as inactive or inconclusive; further: potency means the concentration at half of the fitted maximal effect; nearly all actives have a fitted effect of over 60% in size). The following applies: recombinant CYP2D6, luciferin-ME EGE luminescence; series mostly up to 57.1 µM. An outline of the steps: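 Human CYP2D6 (5 nM) with 30 uM Luciferin-ME EGE (at Km) in 100 mM KPO4, compound preincubated 10 min, then NADPH regeneration system for 60 min at room temperature. Luciferin read by luminescence; normalized to 1.43 uM quinidine.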
On the technique in general: qHTS replaces the single test concentration by a dilution series.

A short description of assay [9]: qHTS Assay for Lipid Storage Modulators (AID 1519; calls by dose curve). The note with it: Drosophila S3 cells, BODIPY lipid droplet/cell ratio, laser cytometry, cells loaded with oleic acid; for activity change, negative = inhibition: at 57.5 µM (top of the series). An outline of the steps: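 Cells seeded at 5,000 per well were treated with compounds over a concentration series and loaded with oleic acid (400 uM, as added). Lipid droplet fluorescence (488 nm excitation, 500-530 nm channel) was read by laser-scanning cytometry and normalized to 20 uM Triacsin C.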

Assay [10] in a line: Primary qHTS for small molecule stabilizers of the endoplasmic reticulum resident proteome: Secreted ER Calcium Modulated Protein (SERCaMP) assay (AID 1508630; active means well fitted curve in the direction sought with a large enough effect; an effect the other way counts as inactive or inconclusive; further: on the % scale 0 is the no-effect control and ±100 the full control effect). The following applies: SH-SY5Y GLuc-SERCaMP (Gaussia luciferase released on ER calcium loss) secretion, thapsigargin, luminescence; series mostly up to 38.4 µM. An outline of the steps:
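GLuc-SERCaMP-expressing SH-SY5Y cells, pretreated 16 h with compound, are challenged with thapsigargin to empty ER calcium stores; after 4 h, coelenterazine is added directly to the medium and luminescence is imaged.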

Assay [11] deals with 3',5'-cyclic-AMP phosphodiesterase 4B (Homo sapiens) (UniProt Q07343). In words: qHTS Assay for Inhibitors of PDE-IV (AID 607; active means well fitted activation curve with a large enough effect in the main read-out, with a control signal flat, not every such curve was filed as active; further: % of control where 0% means no effect). The note with it: HEK293 ACTOne CNG channel cells, membrane potential fluorescence; series mostly up to 22.9 µM. An outline of the steps:
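HEK293 ACTOne cells with CNG channel (1000/well), endogenous PDE4; membrane potential dye, compounds up to 22.9 uM final. Fluorescence Ex 535/Em 590; RO 20-1724 (100 uM final) as reference.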

The target in assay [12] is Cytochrome P450 3A4 (Homo sapiens) (UniProt P08684). Put plainly: qHTS Assay for Inhibitors and Substrates of Cytochrome P450 3A4 (AID 884; active means well fitted curve in the direction sought with a large enough effect; an effect the other way counts as inactive or inconclusive; further: on the % scale 0 is the no-effect control and ±100 the full control effect; nearly all actives have a fitted effect of over 50% in size). The following applies: recombinant CYP3A4, Luciferin-PPXE luminescence; series mostly up to 57.1 µM. An outline of the steps:
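20 nM human CYP3A4 with 25 uM Luciferin-PPXE (at KM) in 200 mM KPO4, preincubated 10 min with compound; NADPH regeneration started a 60 min RT reaction. Luciferin detected by luminescence, normalized to 57 uM ketoconazole as full inhibition.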

Assay [13] is described as follows: qHTS Assay for Identification of Small Molecule Agonists for Hypoxia Response Element Signaling Pathway (AID 914; active means well fitted activation curve with a large enough effect in the signal ratio, with a control signal flat, not every such curve was filed as active; the % refers to the signal ratio; further: % of control where 0% means no effect). The note with it: ME-180 (cervical carcinoma) HRE-bla reporter, beta-lactamase ratio, CoCl2, 17 h; activation: stronger effect = higher value. In short, it runs like this: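 A beta-lactamase reporter under hypoxia response element control in ME-180 cells served as the system. Compound titrations plus EC50 CoCl2 ran 17 h at 37 degrees Celsius; AC50 values were fitted from %Activity.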

Assay [14] has as its target Cytochrome P450 3A4 (Homo sapiens) (UniProt P08684). Put plainly: qHTS Assay for Activators of Cytochrome P450 3A4 (AID 885; active means well fitted curve in the direction sought with a large enough effect; an effect the other way counts as inactive or inconclusive; further: nearly all actives have a fitted effect of over 65% in size). The following applies: recombinant CYP3A4, Luciferin-PPXE luminescence, 60 min; series mostly up to 57.1 µM. In short, it runs like this:
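Human CYP3A4 (20 nM) with Luciferin-PPXE at 25 uM (its KM) in 200 mM KPO4; 10 min compound preincubation, then NADPH regeneration and 60 min reaction at RT. Luciferin read by luminescence; normalized to 57 uM ketoconazole full inhibition.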

The target of assay [15] is Cytochrome P450 2C19 (Homo sapiens) (UniProt P33261). In words: qHTS Assay for Inhibitors and Substrates of Cytochrome P450 2C19 (AID 899; active means well fitted curve in the direction sought with a large enough effect; an effect the other way counts as inactive or inconclusive; further: potency means the concentration at half of the fitted maximal effect; nearly all actives have a fitted effect of over 60% in size). The following applies: recombinant CYP2C19, luciferin-H EGE luminescence; series mostly up to 57.1 µM. An outline of the steps:
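NADPH-dependent conversion of Luciferin-H EGE (10uM, at KM) by 5nM enzyme in 50mM KPO4, 60 min at 37C following 10 min compound preincubation. Stopped with luciferin detection buffer; luminescence read after 20 min.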

The mark [16] stands for this setting: measured here: cell count channel max response.
The mark [17] stands for this setting: measured here: lipid channel max response.

Results filed as inconclusive are left out. Calls of active or inactive are those of the source. Unless noted, the call rests on the fitted dose curve; in most records, active means well fitted curve in either direction with a large enough effect (not every such curve was filed as active); inconclusive means small, poorly fitted or top-dose-only effect, or another doubt; inactive means flat fitted curve, though single readings scatter. Bounds are passed on as bounds.

Chain of Cytochrome P450 2D6 (Homo sapiens) (P10635 whole entry, looked up): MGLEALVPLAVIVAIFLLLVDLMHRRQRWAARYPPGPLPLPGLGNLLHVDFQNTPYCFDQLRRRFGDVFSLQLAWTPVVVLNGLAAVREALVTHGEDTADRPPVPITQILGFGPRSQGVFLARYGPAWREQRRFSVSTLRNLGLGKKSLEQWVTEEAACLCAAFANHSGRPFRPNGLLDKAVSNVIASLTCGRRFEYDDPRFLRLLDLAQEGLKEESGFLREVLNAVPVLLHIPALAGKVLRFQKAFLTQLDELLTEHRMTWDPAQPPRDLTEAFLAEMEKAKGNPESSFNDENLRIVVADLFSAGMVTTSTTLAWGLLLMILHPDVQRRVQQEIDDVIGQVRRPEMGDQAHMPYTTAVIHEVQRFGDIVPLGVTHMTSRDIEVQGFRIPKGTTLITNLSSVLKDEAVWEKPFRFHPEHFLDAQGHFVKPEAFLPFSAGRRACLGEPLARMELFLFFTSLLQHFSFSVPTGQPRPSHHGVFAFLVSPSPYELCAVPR
Chain of Lysosomal acid glucosylceramidase (Homo sapiens) (P04062 whole entry, looked up): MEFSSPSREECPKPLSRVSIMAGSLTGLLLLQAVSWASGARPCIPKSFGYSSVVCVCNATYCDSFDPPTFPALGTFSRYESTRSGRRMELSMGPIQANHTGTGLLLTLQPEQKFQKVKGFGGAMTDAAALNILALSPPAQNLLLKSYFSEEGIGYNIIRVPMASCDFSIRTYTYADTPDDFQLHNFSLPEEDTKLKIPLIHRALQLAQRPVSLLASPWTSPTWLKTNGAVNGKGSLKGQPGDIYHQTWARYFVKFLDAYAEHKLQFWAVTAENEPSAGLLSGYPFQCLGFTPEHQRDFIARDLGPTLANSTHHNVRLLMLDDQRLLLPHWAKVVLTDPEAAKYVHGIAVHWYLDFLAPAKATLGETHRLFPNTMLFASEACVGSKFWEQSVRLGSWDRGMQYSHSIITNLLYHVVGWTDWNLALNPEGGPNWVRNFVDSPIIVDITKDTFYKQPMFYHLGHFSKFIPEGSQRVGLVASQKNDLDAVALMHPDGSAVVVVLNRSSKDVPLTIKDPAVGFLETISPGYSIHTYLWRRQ
Chain of Glucocorticoid receptor (Homo sapiens) (P04150 whole entry, looked up, the tested form may be a part): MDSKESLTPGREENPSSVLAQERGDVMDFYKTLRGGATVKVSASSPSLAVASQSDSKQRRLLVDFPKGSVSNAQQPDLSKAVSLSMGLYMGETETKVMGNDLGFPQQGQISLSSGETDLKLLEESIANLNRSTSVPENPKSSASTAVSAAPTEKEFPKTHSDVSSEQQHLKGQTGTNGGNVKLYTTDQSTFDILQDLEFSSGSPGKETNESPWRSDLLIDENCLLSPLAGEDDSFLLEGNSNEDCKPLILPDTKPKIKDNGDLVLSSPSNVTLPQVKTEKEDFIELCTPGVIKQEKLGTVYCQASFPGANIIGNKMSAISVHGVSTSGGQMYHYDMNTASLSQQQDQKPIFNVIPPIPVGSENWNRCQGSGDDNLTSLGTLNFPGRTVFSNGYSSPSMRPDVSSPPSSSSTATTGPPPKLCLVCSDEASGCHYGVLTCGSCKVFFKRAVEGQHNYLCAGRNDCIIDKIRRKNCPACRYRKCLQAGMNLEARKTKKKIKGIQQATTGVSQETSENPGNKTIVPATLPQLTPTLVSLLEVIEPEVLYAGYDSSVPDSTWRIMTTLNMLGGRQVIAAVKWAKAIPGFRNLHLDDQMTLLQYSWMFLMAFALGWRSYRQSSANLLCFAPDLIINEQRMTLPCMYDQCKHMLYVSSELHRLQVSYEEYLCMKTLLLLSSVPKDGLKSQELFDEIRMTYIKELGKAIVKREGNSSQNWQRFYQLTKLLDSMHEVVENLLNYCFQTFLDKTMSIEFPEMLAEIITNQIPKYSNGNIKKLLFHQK
Chain of Cytochrome P450 3A4 (Homo sapiens) (P08684 whole entry, looked up): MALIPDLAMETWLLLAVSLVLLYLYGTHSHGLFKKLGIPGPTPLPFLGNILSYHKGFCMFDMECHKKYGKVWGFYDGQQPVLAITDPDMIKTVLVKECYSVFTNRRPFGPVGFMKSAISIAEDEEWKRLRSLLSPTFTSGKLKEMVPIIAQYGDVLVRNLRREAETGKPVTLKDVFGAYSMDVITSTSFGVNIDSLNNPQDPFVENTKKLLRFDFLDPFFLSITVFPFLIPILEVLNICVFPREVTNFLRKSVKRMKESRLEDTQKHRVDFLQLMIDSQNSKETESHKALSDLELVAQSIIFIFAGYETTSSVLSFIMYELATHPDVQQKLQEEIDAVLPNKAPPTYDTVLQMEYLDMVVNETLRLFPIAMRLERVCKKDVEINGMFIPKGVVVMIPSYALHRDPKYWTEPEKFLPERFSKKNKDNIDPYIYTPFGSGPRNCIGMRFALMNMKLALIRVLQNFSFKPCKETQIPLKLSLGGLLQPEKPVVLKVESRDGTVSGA
Chain of 3',5'-cyclic-AMP phosphodiesterase 4B (Homo sapiens) (Q07343 whole entry, looked up): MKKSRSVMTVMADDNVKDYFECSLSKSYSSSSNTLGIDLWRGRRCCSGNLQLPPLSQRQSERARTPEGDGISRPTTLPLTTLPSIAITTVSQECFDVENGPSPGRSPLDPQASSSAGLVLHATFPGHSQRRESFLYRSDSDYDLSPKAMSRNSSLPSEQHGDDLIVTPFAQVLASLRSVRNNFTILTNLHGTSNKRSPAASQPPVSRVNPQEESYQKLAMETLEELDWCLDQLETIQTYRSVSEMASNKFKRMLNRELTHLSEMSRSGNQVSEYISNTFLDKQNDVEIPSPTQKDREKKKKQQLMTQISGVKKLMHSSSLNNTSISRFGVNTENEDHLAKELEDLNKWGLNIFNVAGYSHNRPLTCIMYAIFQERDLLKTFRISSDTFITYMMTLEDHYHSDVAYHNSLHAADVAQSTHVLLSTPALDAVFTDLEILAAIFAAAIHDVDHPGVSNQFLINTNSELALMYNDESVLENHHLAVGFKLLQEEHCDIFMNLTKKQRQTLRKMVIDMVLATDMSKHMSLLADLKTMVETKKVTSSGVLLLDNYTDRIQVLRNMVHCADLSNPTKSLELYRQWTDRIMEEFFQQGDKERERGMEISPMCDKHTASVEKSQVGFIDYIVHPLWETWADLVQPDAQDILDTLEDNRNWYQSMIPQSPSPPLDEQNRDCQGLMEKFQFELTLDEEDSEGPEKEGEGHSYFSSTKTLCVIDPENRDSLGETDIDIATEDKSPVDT
Chain of Cytochrome P450 1A2 (Homo sapiens) (P05177 whole entry, looked up): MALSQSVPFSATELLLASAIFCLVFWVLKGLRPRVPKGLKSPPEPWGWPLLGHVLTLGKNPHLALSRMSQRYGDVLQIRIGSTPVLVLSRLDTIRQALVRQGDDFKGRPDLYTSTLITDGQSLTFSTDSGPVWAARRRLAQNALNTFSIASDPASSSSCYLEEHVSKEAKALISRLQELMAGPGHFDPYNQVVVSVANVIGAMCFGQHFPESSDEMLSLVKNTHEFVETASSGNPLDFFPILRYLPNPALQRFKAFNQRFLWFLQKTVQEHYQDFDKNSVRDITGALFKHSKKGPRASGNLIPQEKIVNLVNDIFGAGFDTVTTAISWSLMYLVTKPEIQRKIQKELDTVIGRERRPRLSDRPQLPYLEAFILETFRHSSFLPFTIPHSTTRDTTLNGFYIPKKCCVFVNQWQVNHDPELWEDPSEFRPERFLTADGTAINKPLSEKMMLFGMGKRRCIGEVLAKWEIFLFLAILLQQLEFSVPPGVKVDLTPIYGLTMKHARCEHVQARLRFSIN
Chain of Cytochrome P450 2C19 (Homo sapiens) (P33261 whole entry, looked up): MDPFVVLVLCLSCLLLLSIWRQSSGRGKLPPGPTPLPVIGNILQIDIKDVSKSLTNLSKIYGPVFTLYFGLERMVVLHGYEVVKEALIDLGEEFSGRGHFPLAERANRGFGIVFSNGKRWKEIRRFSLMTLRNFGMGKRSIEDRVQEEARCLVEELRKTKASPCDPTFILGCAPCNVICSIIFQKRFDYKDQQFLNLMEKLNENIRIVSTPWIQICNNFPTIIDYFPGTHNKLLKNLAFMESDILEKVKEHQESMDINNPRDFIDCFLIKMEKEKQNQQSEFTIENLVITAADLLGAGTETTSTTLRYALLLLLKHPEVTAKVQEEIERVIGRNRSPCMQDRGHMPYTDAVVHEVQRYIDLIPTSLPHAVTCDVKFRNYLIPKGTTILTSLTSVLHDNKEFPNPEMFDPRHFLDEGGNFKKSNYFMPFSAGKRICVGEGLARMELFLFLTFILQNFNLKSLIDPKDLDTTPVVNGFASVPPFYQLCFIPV

Turning to `COC(=O)N1CCC[C@@]2(CCN(C(c3ccccc3)c3ccccc3)C2)C1`, the Potency in assay [1] is > 11.4 µM (inactive); in assay [3], 12.6 µM (active); in assay [6] it was > 46 µM (inactive); in assay [8], 2 µM (active). For the same compound, the activity change, negative = inhibition in assay [2] is -2.49% (inactive); in assay [4] it was -6.57% (inactive); in assay [9], -5.11% (inactive). Also, the activity, negative = inhibition in assay [5] is 3.94% (inactive). Further, in assay [7], the call was inactive. Also, the max response in [9] (setting [16]) worked out at 6.34%; in assay [9] (setting [17]), 4.63%. In [10], the Potency result is “inactive”.
With `N#Cc1cccc(NC(=O)N2CCC3(CC2)CCN(C(=O)c2ccco2)CC3)c1`, the results for the Potency in assay [1] and in [6] were > 11.4 µM (inactive) and > 46 µM (inactive), respectively. The activity change, negative = inhibition is -7.83% (inactive) in assay [2], -8.92% (inactive) in assay [4] and 6.33% (inactive) in [9]. For the same compound, the Potency result in assay [3], in assay [11], in [12] and in [10] was “inactive” each time. The activity, negative = inhibition in assay [5] was 4.51% (inactive). The max response in assay [9] (setting [16]) amounted to 10.3%; in assay [9] (setting [17]), 18.9%.
With `COCC(=O)N1CCC[C@@]2(CCN(Cc3ccccc3OC)C2)C1`, the Potency in assay [1] was > 11.4 µM (inactive); in [6] it was > 46 µM (inactive); in assay [8] it was 6.31 µM (active). Further, the results for the activity change, negative = inhibition in [2], in assay [4] and in assay [9] were -5.37% (inactive), 7.38% (inactive) and 3.26% (inactive), respectively. Also, the Potency result in assay [3], in assay [11] and in assay [10] was “inactive” each time. The activity, negative = inhibition in assay [5] was -1.88% (inactive). For the same compound, the compound was called inactive in [7]. For the same compound, in assay [13], the activation is -5.2% (inactive). Further, the max response in assay [9] (setting [16]) was determined as 0.0589%; in assay [9] (setting [17]), 5.61%.
Regarding `N#Cc1ccc(CN2CCCC3(CCN(C(=O)c4cccc(F)c4)CC3)C2)cc1`, the figures for the Potency in assay [1] and in assay [6] were > 11.4 µM (inactive) and > 46 µM (inactive), respectively. The activity change, negative = inhibition in assay [2] was 19.4% (inactive); in assay [4] it was -65.7% (active); in assay [9], 2.12% (inactive). Also, the Potency entry in assay [3], in [11], in assay [14] and in assay [10] was “inactive” throughout. Further, the activity, negative = inhibition in assay [5] was -5.26% (inactive). In assay [7], the outcome was inactive. The activation in assay [13] is -15.7% (inactive). The results for the max response in [9] (setting [16]) and in [9] (setting [17]) were 15% and 19.8%, respectively.
For the compound `CS(=O)(=O)N1CCC2(CC1)CN(Cc1cc(C(F)(F)F)cc(C(F)(F)F)c1)C2`, the Potency in assay [1] is > 11.4 µM (inactive); in assay [6], > 46 µM (inactive); in assay [8], 0.398 µM (active). Moreover, the values for the activity change, negative = inhibition in assay [2], in [4] and in [9] were 5.66% (inactive), -8.2% (inactive) and 2.23% (inactive), respectively. The Potency entry in assay [3], in assay [11] and in assay [10] was “inactive” each time. The activity, negative = inhibition in [5] is -3.12% (inactive). Moreover, in assay [7], the compound was called inactive. Moreover, the max response in [9] (setting [16]) was -5.23%; in assay [9] (setting [17]), 0.681%.
Take `Cn1cccc1C(=O)N1CCC[C@@]2(CCN(c3ccccc3)C2)C1`: the Potency in assay [1] was > 11.4 µM (inactive); in assay [3] it was 12.6 µM (active); in [6], > 46 µM (inactive); in assay [15] it was 5.01 µM (active). The activity change, negative = inhibition in assay [2] was -3.25% (inactive); in assay [4] it was -15.1% (inactive); in assay [9] it was -1.47% (inactive). Also, in [5], the activity, negative = inhibition is -10.8% (inactive). Besides, the Potency entry in assay [11], in assay [14] and in [10] was “inactive” in each case. The max response in assay [9] (setting [16]) was 15.8%; in [9] (setting [17]), 17.2%.
